Laboratory results: PubChem BioAssay AID1159580 (chemical genetic matrix, 2015)
Where “and” joins values, the source holds several entries; their conditions need not be identical. Equal entries are not always repeated. The campaign covered roughly 5,500 compounds. About 2,000 (36%) were called active. Inconclusive results (about 18%) are left out. No stated cut-off is given here; in the data, active means normalized growth mostly below about 0.91 (no sharp cut-off); inconclusive means no clear call, values can overlap the other calls; inactive means mostly above about 0.92. Some of the results follow.

Assay: chemical genetic growth profiling, strain panel (AID 1159580);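 further: tested at 20 µM; growth read once vehicle control cultures reached saturation at 30 °C; 1 = growth at the plate median or of vehicle wells; lower values mean less growth of the strain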
Details: S. cerevisiae deletion strains, growth OD

Measured: normalized growth

Cc1ccc(S(=O)(=O)NC(=O)NN2CC3CCCC3C2)cc1 (configuration not stated)
inactive: locus YAL013W, strain DEP1, hits give low values 1.01 | locus YAL021C, strain ccr4, hits give low values 0.996 | locus YAL026C, strain drs2, hits give low values 0.979 | locus YAL030W, strain snc1, hits give low values 0.982 | locus YBL061C, strain skt5, hits give low values 0.981 | locus YBR009C, strain hhf1, hits give low values 0.976 | locus YBR021W, strain FUR4, hits give low values 1.01 | locus YBR023C, strain chs3, hits give low values 0.973 | locus YBR171W, strain sec66, hits give low values 0.995 | locus YBR229C, strain ROT2, hits give low values 1.01 | locus YBR231C, strain swc5, hits give low values 0.984 | locus YBR279W, strain paf1, hits give low values 0.987 | locus YCL011C, strain gbp2, hits give low values 0.961 | locus YCL016C, strain dcc1, hits give low values 0.98 | locus YCL029C, strain bik1, hits give low values 1.01 | locus YCL069W, strain vba3, hits give low values 0.993 | locus YCR088W, strain abp1, hits give low values 0.972 | locus YDL005C, strain med2, hits give low values 0.98 | locus YDL035C, strain GPR1, hits give low values 0.946 | locus YDL040C, strain nat1, hits give low values 0.984 | locus YDL074C, strain BRE1, hits give low values 1.01 | locus YDL101C, strain DUN1, hits give low values 1.02 | locus YDL134C, strain PPH21, hits give low values 0.962 | locus YDL185W, strain tfp1, hits give low values 1.02 | locus YDL192W, strain arf1, hits give low values 1.01 | locus YDR001C, strain nth1, hits give low values 0.968 | locus YDR069C, strain doa4, hits give low values 0.99 | locus YDR101C, strain arx1, hits give low values 1 | locus YDR137W, strain rgp1, hits give low values 0.89 | locus YDR159W, strain sac3, hits give low values 0.991 | locus YDR162C, strain NBP2, hits give low values 0.994 | locus YDR195W, strain ref2 0.975 | locus YDR297W, strain sur2, hits give low values 0.975 | locus YDR318W, strain mcm21, hits give low values 1.01 | locus YDR334W, strain swr1, hits give low values 0.959 | locus YDR335W, strain msn5, hits give low values 0.979 | locus YDR388W, hits give low values 1.01 | locus YDR392W, strain spt3, hits give low values 0.974 | locus YDR502C, strain sam2, hits give low values 0.997 | locus YEL003W, strain gim4, hits give low values 0.968 | locus YEL037C, strain rad23, hits give low values 0.986 | locus YEL061C, strain CIN8 (second series), hits give low values 0.955 | locus YEL061C, strain CIN8, hits give low values 1 | locus YER015W, strain faa2, hits give low values 0.975 | locus YER016W, strain bim1, hits give low values 0.995 | locus YER110C, hits give low values 1.02 | locus YER111C, strain swi4, hits give low values 0.972 | locus YER155C, strain BEM2 (second series), hits give low values 0.977 | locus YER155C, strain BEM2, hits give low values 1 | locus YER167W, strain BCK2, hits give low values 1 | locus YFR010W, strain ubp6, hits give low values 0.986 | locus YGL078C, strain dbp3, hits give low values 1.01 | locus YGL086W, strain mad1, hits give low values 0.984 | locus YGL167C, strain pmr1, hits give low values 0.982 | locus YGL173C, strain kem1, hits give low values 1 | locus YGL227W, strain vid30, hits give low values 0.969 | locus YGL240W, strain doc1, hits give low values 0.969 | locus YGL248W, strain PDE1, hits give low values 0.995 | locus YGL253W, strain hxk2, hits give low values 0.987 | locus YGR135W, strain pre9, hits give low values 1.03 | locus YGR229C, strain SMI1, hits give low values 1.01 | locus YGR252W, strain gcn5, hits give low values 1.05 | locus YHR013C, strain ard1, hits give low values 0.967 | locus YHR027C, strain rpn1, hits give low values 0.983 | locus YHR030C, strain SLT2, hits give low values 1 and 0.961 | locus YHR079C, strain IRE1 (second series), hits give low values 1.01 | locus YHR079C, strain IRE1, hits give low values 0.966 | locus YHR094C, strain hxt1, hits give low values 1.01 | locus YHR129C, strain ARP1, hits give low values 0.992 | locus YHR142W, strain chs7, hits give low values 0.98 | locus YHR200W, strain rpn10, hits give low values 1.01 | locus YIL066C, strain RNR3, hits give low values 1 | locus YIL073C, strain SPO22, hits give low values 1.05 | locus YIL125W, strain kgd1, hits give low values 1.01 | locus YIR030C, strain dcg1, hits give low values 1.03 | locus YJL092W, strain hpr5, hits give low values 0.954 | locus YJL095W, strain BCK1 (second series), hits give low values 0.973 | locus YJL095W, strain BCK1, hits give low values 1.02 and 0.973 | locus YJL115W, strain asf1, hits give low values 0.945 | locus YJL129C, strain trk1, hits give low values 0.954 | locus YJL134W, strain LCB3, hits give low values 1 | locus YJL154C, strain vps35, hits give low values 0.97 | locus YJL164C, strain tpk1, hits give low values 0.97 | locus YJL166W, strain qcr8, hits give low values 0.981 | locus YJL168C, strain set2, hits give low values 1.01 | locus YJL187C, strain SWE1 (second series), hits give low values 1 | locus YJL187C, strain SWE1, hits give low values 0.989
